Source: PubChem BioAssay AID1159580 (chemical genetic matrix, 2015)
In all, about 5,500 compounds went through this assay and about 2,000 (36%) were called active. About 18% were inconclusive and are not listed. Rule as the data show it: active = normalized growth mostly below about 0.91 (no sharp cut-off); inconclusive = no clear call, values can overlap the other calls; inactive = mostly above about 0.92. This is one part of the list.

Assay: chemical genetic growth profiling, strain panel (AID 1159580);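 also: tested at 20 µM; growth read once vehicle control cultures reached saturation at 30 °C; 1 = growth at the plate median or of vehicle wells; lower values mean less growth of the strain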
Details: growth OD

Measured: normalized growth

Cn1c(=O)[nH]c(=O)c2[nH]cnc21
inactive: S. cerevisiae deletion strains, locus YJR075W, strain HOC1, active compounds read low 0.995 | S. cerevisiae deletion strains, locus YKL009W, strain mrt4, active compounds read low 0.998 | S. cerevisiae deletion strains, locus YKL068W, active compounds read low 0.97 | S. cerevisiae deletion strains, locus YKL085W, strain MDH1 (second series), active compounds read low 0.976 | S. cerevisiae deletion strains, locus YKL085W, strain MDH1, active compounds read low 0.976 | S. cerevisiae deletion strains, locus YKL160W, strain elf1, active compounds read low 1 | S. cerevisiae deletion strains, locus YKL190W, strain CNB1, active compounds read low 0.995 | S. cerevisiae deletion strains, locus YKR001C, strain vps1, active compounds read low 0.987 | S. cerevisiae deletion strains, locus YKR026C, strain gcn3, active compounds read low 0.984 | S. cerevisiae deletion strains, locus YKR091W, strain srl3, active compounds read low 0.992 | S. cerevisiae deletion strains, locus YLL001W, strain dnm1, active compounds read low 1.01 | S. cerevisiae deletion strains, locus YLL026W, active compounds read low 1 | S. cerevisiae deletion strains, locus YLL041C, strain sdh2, active compounds read low 1 | S. cerevisiae deletion strains, locus YLR027C, strain aat2, active compounds read low 0.974 | S. cerevisiae deletion strains, locus YLR039C, strain RIC1, active compounds read low 0.974 | S. cerevisiae deletion strains, locus YLR058C, strain SHM2, active compounds read low 0.988 | S. cerevisiae deletion strains, locus YLR102C, strain apc9, active compounds read low 0.972 | S. cerevisiae deletion strains, locus YLR113W, strain HOG1, active compounds read low 0.998 | S. cerevisiae deletion strains, locus YLR221C, strain rsa3, active compounds read low 1.01 | S. cerevisiae deletion strains, locus YLR258W, strain gsy2, active compounds read low 0.999 | S. cerevisiae deletion strains, locus YLR262C, strain YPT6 (second series), active compounds read low 0.976 | S. cerevisiae deletion strains, locus YLR262C, strain YPT6, active compounds read low 1.01 | S. cerevisiae deletion strains, locus YLR268W, strain sec22, active compounds read low 0.956 | S. cerevisiae deletion strains, locus YLR320W, strain mms22, active compounds read low 0.987 | S. cerevisiae deletion strains, locus YLR330W, strain CHS5, active compounds read low 0.991 | S. cerevisiae deletion strains, locus YLR342W, strain FKS1 (second series), active compounds read low 1.01 | S. cerevisiae deletion strains, locus YLR342W, strain FKS1, active compounds read low 1.01 | S. cerevisiae deletion strains, locus YLR357W, strain rsc2, active compounds read low 0.971 | S. cerevisiae deletion strains, locus YLR370C, strain arc18, active compounds read low 0.989 | S. cerevisiae deletion strains, locus YLR371W, strain rom2, active compounds read low 0.96 | S. cerevisiae deletion strains, locus YLR384C, strain iki3, active compounds read low 0.983 | S. cerevisiae deletion strains, locus YLR418C, strain cdc73, active compounds read low 0.983 | S. cerevisiae deletion strains, locus YML016C, strain PPZ1, active compounds read low 0.986 | S. cerevisiae deletion strains, locus YML032C, strain rad52, active compounds read low 0.974 | S. cerevisiae deletion strains, locus YML120C, strain ndi1, active compounds read low 0.999 | S. cerevisiae deletion strains, locus YML124C, strain tub3, active compounds read low 0.972 | S. cerevisiae deletion strains, locus YMR058W, strain fet3, active compounds read low 1.01 | S. cerevisiae deletion strains, locus YMR078C, strain ctf18, active compounds read low 0.954 | S. cerevisiae deletion strains, locus YMR125W, strain sto1, active compounds read low 1.01 | S. cerevisiae deletion strains, locus YMR129W, active compounds read low 0.99 | S. cerevisiae deletion strains, locus YMR205C, strain PFK2, active compounds read low 0.998 | S. cerevisiae deletion strains, locus YMR223W, strain ubp8, active compounds read low 0.987 | S. cerevisiae deletion strains, locus YMR231W, strain pep5, active compounds read low 0.992 | S. cerevisiae deletion strains, locus YMR263W, strain SAP30, active compounds read low 0.953 | S. cerevisiae deletion strains, locus YMR307W, strain GAS1, active compounds read low 0.948 | S. cerevisiae deletion strains, locus YNL067W, strain RPL9B, active compounds read low 0.996 | S. cerevisiae deletion strains, locus YNL071W, strain lat1, active compounds read low 0.98 | S. cerevisiae deletion strains, locus YNL128W, strain TEP1, active compounds read low 0.987 | S. cerevisiae deletion strains, locus YNL153C, strain GIM3, active compounds read low 0.993 | S. cerevisiae deletion strains, locus YNL183C, strain NPR1, active compounds read low 0.925 | S. cerevisiae deletion strains, locus YNL209W, strain ssb2, active compounds read low 0.983 | S. cerevisiae deletion strains, locus YNL233W, strain BNI4, active compounds read low 0.981 | S. cerevisiae deletion strains, locus YNL248C, strain rpa49, active compounds read low 0.985 | S. cerevisiae deletion strains, locus YNL250W, strain rad50, active compounds read low 0.956 | S. cerevisiae deletion strains, locus YNL271C, strain bni1, active compounds read low 0.963 | S. cerevisiae deletion strains, locus YNL298W, strain CLA4, active compounds read low 0.972 | S. cerevisiae deletion strains, locus YNL307C, strain MCK1, active compounds read low 0.975 | S. cerevisiae deletion strains, locus YNL322C, strain KRE1 (second series), active compounds read low 0.968 | S. cerevisiae deletion strains, locus YNL322C, strain KRE1, active compounds read low 0.997 | S. cerevisiae deletion strains, locus YNR049C, strain mso1, active compounds read low 1 | S. cerevisiae deletion strains, locus YNR052C, strain pop2, active compounds read low 0.97 | S. cerevisiae deletion strains, locus YOL006C, strain TOP1, active compounds read low 0.965 | S. cerevisiae deletion strains, locus YOL012C, strain htz1 1.01 | S. cerevisiae deletion strains, locus YOL147C, strain pex11, active compounds read low 0.981 | S. cerevisiae deletion strains, locus YOR001W, strain rrp6, active compounds read low 1.01 | S. cerevisiae deletion strains, locus YOR061W, strain CKA2, active compounds read low 0.986 | S. cerevisiae deletion strains, locus YOR069W, strain VPS5, active compounds read low 0.981 | S. cerevisiae deletion strains, locus YOR070C, strain gyp1, active compounds read low 0.998 | S. cerevisiae deletion strains, locus YOR080W, strain dia2, active compounds read low 0.986 | S. cerevisiae deletion strains, locus YOR083W, strain WHI5, active compounds read low 0.933 | S. cerevisiae deletion strains, locus YOR106W, strain vam3, active compounds read low 0.977 | S. cerevisiae deletion strains, locus YOR136W, strain idh2, active compounds read low 0.967 | S. cerevisiae deletion strains, locus YOR144C, strain elg1, active compounds read low 0.958 | S. cerevisiae deletion strains, locus YOR184W, strain ser1, active compounds read low 0.966 | S. cerevisiae deletion strains, locus YOR231W, strain MKK1, active compounds read low 0.978 | S. cerevisiae deletion strains, locus YOR265W, strain rbl2, active compounds read low 0.988 | S. cerevisiae deletion strains, locus YOR270C, strain vph1, active compounds read low 0.981 | S. cerevisiae deletion strains, locus YOR290C, strain snf2, active compounds read low 0.987 | S. cerevisiae deletion strains, locus YOR316C, strain cot1, active compounds read low 0.972 | S. cerevisiae deletion strains, locus YPL051W, strain arl3, active compounds read low 0.988 | S. cerevisiae deletion strains, locus YPL055C, strain LGE1, active compounds read low 1 | S. cerevisiae deletion strains, locus YPL078C, strain atp4, active compounds read low 0.988 | S. cerevisiae deletion strains, locus YPL106C, strain sse1, active compounds read low 0.958 | S. cerevisiae deletion strains, locus YPL240C, strain hsp82, active compounds read low 1.02 | S. cerevisiae deletion strains, locus YPL241C, strain CIN2, active compounds read low 0.993 | S. cerevisiae deletion strains, locus YPL256C, strain CLN2, active compounds read low 0.972 | S. cerevisiae deletion strains, locus YPR119W, strain clb2, active compounds read low 0.974 | S. cerevisiae deletion strains, locus YPR141C, strain kar3, active compounds read low 0.952 | S. cerevisiae deletion strains, locus YPR163C, strain tif3, active compounds read low 0.965 | S. cerevisiae deletion strains, locus YPR167C, strain met16, active compounds read low 0.965 | S. cerevisiae deletion strains, strain wtn01, active compounds read low 0.982 | S. cerevisiae strains, strain wild type, active compounds read low 0.993
